# Reference: PubChem BioAssay AID485364 (National Center for Advancing Translational Sciences (NCATS), 2010)
# Hit rate of the full screen: of about 360,000 compounds, about 11,000 (3.1%) were called active. Not shown: some 4% with an inconclusive outcome. Many of the other results were omitted from the sample, so actives are more common in it than they were. A number with no mark means an inactive call. Calls follow the shape of the dose curve; as a rule, active = well fitted inhibition curve with a large enough effect; inconclusive = small, poorly fitted or top-dose-only effect; inactive = no such curve, though single readings can be large or run the other way.
# Molecular target: Schistosoma mansoni thioredoxin glutathione reductase (TGR) (UniProt Q962Y6)
# Experiment: qHTS Assay for the Inhibitors of Schistosoma Mansoni Peroxiredoxins; also: nearly all actives have a fitted effect of over 60% in size
# Details: purified TGR, DTNB reduction, TNB absorbance 405 nm; series mostly up to 114 µM; activity change, negative = inhibition: at the top concentration
# How it was run: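 TGR 20 nM + NADPH 100 uM (dispensed conc.), cpd preinc 15 min RT; start with NADPH (500 uM addition) then DTNB (15 mM addition). Kinetic TNB absorbance, 405 nm filter. Four-parameter Hill fit across titration.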
# % is scaled to controls: 0 for no effect and ±100 for the full control effect; potency is read from the fitted curve at half-maximal effect.
SMILES,"activity change, negative = inhibition [%]",Potency
Cc1ccc(NC(=O)CSc2nc3ccccc3c3nc(CCn4cncc4C)nn23)cc1F,-0.64,–
Cc1ccc2nc(COc3cccc(NC(=O)c4ccccc4Cl)c3)cc(=O)n2c1,3.97,–
O=C(O)CCS(=O)(=O)c1ccc(-c2ccccc2)cc1,-10.8,–
CCN(CC)S(=O)(=O)c1ccc2c(c1)c(=O)c(C(=O)N1CCN(c3cccc(Cl)c3)CC1)cn2C,-3.45,–
CCN(CC(=O)Nc1cccc(S(N)(=O)=O)c1)Cc1nc2ccccc2c(=O)[nH]1,2.33,–
COC(=O)COc1cc(C)cc2oc(=O)c3c(c12)CCCC3,-5.38,–
CS(=O)(=O)C1=NN2C(=N)/C(=C\c3ccc(OCCOc4ccccc4)cc3)C(=O)N=C2S1,-3.42,–
CCN(CC(=O)Nc1ccc(C)c(S(=O)(=O)N(C)C)c1)Cc1ccccc1,-15.6,–
CCS(=O)(=O)C1=NSC2=NC(=O)/C(=C\c3ccc(OS(=O)(=O)c4ccccc4)cc3)C(=N)N21,-6.77,–
Cc1ccc(-n2ncc(C(=O)N(C)Cc3ccccc3)c2-n2cccc2)cc1,2.53,–
Cc1ccc(C)c(Oc2c(C(F)(F)F)oc3c(CN4CCN(C)CC4)c(O)ccc3c2=O)c1,-12.3,–
CCO[C@H]1OC(C(=O)NCc2ccccc2)=C[C@@H](c2coc3ccccc3c2=O)[C@@H]1CCCO,-1.2,–
CC1CCCN(S(=O)(=O)c2ccc(C(=O)Nc3nnc(-c4ccncc4)o3)cc2)C1 (centres undefined),11.7,–
COc1cccc(CNCCSc2nnnn2C)c1OCc1ccccc1Cl,-1.07,–
CCOC(=O)c1ccc(NC(=O)c2nc(SCc3ccc(F)cc3)ncc2Cl)cc1,6.67,–
O=c1c2cccnc2n(Cc2cccc(F)c2)c(=O)n1Cc1ccccc1Cl,1.91,–
COc1ccc(C(c2nnnn2Cc2cccs2)N2CCN(c3ccccc3)CC2)cc1OC (centres undefined),–,44.7 µM (active)
O=C(C1CC1)N1CCc2cc(Br)cc(S(=O)(=O)N3CCN(c4ccccc4F)CC3)c21,2.49,–
CCOC(=O)c1ccc(CSc2nnc3cc(C)c4ccccc4n23)cc1,2.03,–
Cc1ccc(C)c(NC(=O)CSC2=Nc3ccccc3N=C(c3ccc(F)cc3)C2)c1,-2.76,–
COc1cccc(C(C(=O)NC2CCCC2)N(C(=O)c2ccco2)c2cccc(C(C)=O)c2)c1OC (centres undefined),-21.3,–
Cc1cccc(NC(=O)/C(=C\c2ccco2)NC(=O)c2ccccc2)c1,–,20 µM (active)
CC1=C(C(=O)Nc2ccccc2Cl)C(c2cccs2)n2ncnc2N1 (centres undefined),1.5,–
CC(C)(C)c1ccc(C(=O)NNC(=O)Cc2ccccc2)cc1,4.42,–
O=C(Nc1ccccc1)/C(=C\c1ccco1)NC(=O)c1ccco1,–,10 µM (active)

SMILES,"activity change, negative = inhibition [%]",Potency
Cc1ccc(C)c(-n2c(SCC(=O)O)nc3sc4c(c3c2=O)CCCC4)c1,-7.97,–
O=C(COC(=O)c1cnc(Cl)c(Cl)c1)NCc1ccco1,7.2,–
Cc1ccc(NC(=O)/C(=C\c2ccccc2)NC(=O)c2ccco2)cc1,-2.41,–
CCc1cc(CNC(=O)CC2C(=O)NCCN2Cc2ccccc2C(F)(F)F)on1 (centres undefined),–,35.5 µM (active)
Cn1c(SCC(=O)N2CCCC2)nnc1-c1cccs1,-6,–
C#CC(CCN1CCCCC1)(OC)c1ccccc1 (centres undefined),9.25,–
CCOC(=O)c1cc2c(=O)[nH]c(C(Cl)(Cl)Cl)nc2o1,–,17.8 µM (active)
COc1ccccc1Nc1c2c(nc3ccc(NC(=O)/C=C/c4cc(OC)c(OC)c(OC)c4)cc13)CCCC2,0.0236,–
O=C(NC1CCCC1)C(c1ccco1)N(C(=O)c1ccco1)c1ccc(F)cc1 (centres undefined),0.474,–
Cc1ccc(Sc2cc(C(=O)c3ccccc3C(=O)O)ccc2[N+](=O)[O-])cc1,-7.05,–
COc1cc(OC)c(C2C=C(C(=O)O)Nc3ncnn32)cc1OC (centres undefined),-1.91,–
Cc1ccc(CNC(=O)Cn2c(=O)ccc3cc(S(=O)(=O)N4CCCC4)ccc32)cc1,-0.446,–
CC(C)(C)C(=O)CSc1ccc(S(=O)(=O)N2CCCC2)cn1,6.79,–
COc1ccccc1NC(=O)C1=C(C)Nc2nc(SCC(=O)c3ccc(C)cc3)nn2C1c1ccccc1C (centres undefined),7.49,–
Cc1ccccc1-c1nc(CS(=O)(=O)CC(=O)N2CCc3ccccc3C2)c(C)o1,–,3.55 µM (active)
COc1ccccc1N1CCN(C(CNC(=O)Oc2ccccc2)c2cccnc2)CC1 (centres undefined),0.19,–
CCCCCCC(O)(CCN1CCCCC1)c1ccccc1 (centres undefined),2.75,–
CS(=O)(=O)c1ccc2c(c1)SC1=NC(=O)/C(=C/c3ccco3)C(=N)N12,–,20 µM (active)
Cn1cnc([N+](=O)[O-])c1Sc1ccccc1,–,50.1 µM (active)
COc1ccccc1-c1noc(CSc2nnc(-c3ccccc3)n2-c2ccc(C)c(C)c2)n1,4.75,–
O=[N+]([O-])c1ccc(C=Nc2ccc(Cl)cc2Cl)s1,–,25.1 µM (active)
Nc1ccccc1SC(C[N+](=O)[O-])c1ccccc1 (centres undefined),–,17.8 µM (active)
CCOc1ccc(C(C)NC(=O)CN2C(=O)NC3(CCCCC3)C2=O)cc1OCC (centres undefined),1.76,–
COc1ccc(Cl)cc1C(=O)NNC(=S)NC(=O)/C=C/c1ccco1,-28.9,–
COc1ccccc1NC(=O)/C=C/C(N)=O,–,2.82 µM (active)

SMILES,"activity change, negative = inhibition [%]",Potency
O=C(Cn1ncn2nc(-c3cccs3)cc2c1=O)NCc1cccc(Br)c1,-14.1,–
Cc1nn(Cc2ccc(F)cc2)c(C)c1NC(=O)c1cc(CC(C)C)on1,0.928,–
COc1ccc(/C=C(/NC(=O)c2ccco2)C(=O)Nc2ccc(C(C)=O)cc2)cc1,-6.99,–
COc1ccc(-c2nc(C)c(CCNC(=O)c3ccc(C(F)(F)F)cc3)s2)cc1OC,3.68,–
COc1ccccc1NC(=O)CSC1=Nc2ccccc2C2=NC(CC(=O)NCc3cccs3)C(=O)N12 (centres undefined),3.93,–
COc1ccc(NC(=O)CSc2nccn2Cc2ccc3c(c2)OCO3)cc1,-0.823,–
Cc1ccc(SCC(=O)Nc2ccc3oc(-c4ccccc4F)nc3c2)cc1,-9.68,–
Cc1cc(C)c(OCC(=O)N/N=C/c2ccco2)c(C)c1,3.94,–
Cc1ccc(NC(=O)c2cccnc2C(=O)Nc2ccc(C)cc2)cc1,-0.158,–
CC[N+](C)(CC)CCC[n+]1c(-c2ccccc2)c2cc(N)ccc2c2ccc(N)cc21,–,39.8 µM (active)
COc1ccc(NC(=O)c2sc3nc[nH]c(=O)c3c2C)cc1,-1.14,–
CCN(CC)c1ccc(C(=O)NNC(=O)CCc2nc3ccccc3c(=O)[nH]2)cc1,1.8,–
Cc1cccc(C)c1NC(=O)CSc1nc2c([nH]1)c(=O)n(C)c(=O)n2C,0.969,–
Cc1cc(NC(=O)CCC(=O)N(CC(=O)NC2CCCC2)c2ccc(F)cc2)no1,-9.59,–
CCCCc1nn2c(=O)cc(COC(=O)c3ccccc3NC(=O)C(C)(C)C)nc2s1,0.0611,–
CCn1c(SCC(=O)Nc2nccs2)nnc1-c1ccco1,-7.64,–
COc1ccc(NC(=O)CCCc2nnc3n(CCC(C)C)c(=O)c4sccc4n23)c(OC)c1,4.6,–
O=C(NC(=S)Nc1ccc(S(=O)(=O)Nc2ncccn2)cc1)c1cccc(Br)c1,–,20 µM (active)
CCn1c(=O)c(=O)[nH]c2c(=O)oc3ccc(S(=O)(=O)Nc4ccc(OC)cc4)cc3c21,–,35.5 µM (active)
COc1ccc(N2C(=O)CC(Nc3ccc(F)cc3)C2=O)c([N+](=O)[O-])c1 (centres undefined),-14.2,–
Cn1c(=O)c2c(SCC(=O)NCC3CCCO3)nc(-c3ccccc3F)nc2n(C)c1=O (centres undefined),4.44,–
Cc1cc(NC(=O)CSc2nnnn2-c2ccc(F)cc2)no1,7.99,–
COc1ccc(-n2c(SCC(=O)NCc3cccs3)nnc2-c2ccoc2C)cc1,–,39.8 µM (active)
Cc1cccc(S(=O)(=O)c2cn(Cc3ccccc3)c3cc(N4CCOCC4)c(F)cc3c2=O)c1,1.91,–
COc1ccc(Cl)cc1NC(=O)C(C)Sc1nc2c(c(=O)[nH]1)CCCC2 (centres undefined),-7.09,–

SMILES,"activity change, negative = inhibition [%]",Potency
COc1ccc(SC[C@H](Cc2ccccc2)N2CCN(CCc3ccccc3)CCC2=O)cc1,–,17.8 µM (active)
COc1ccc(N2CCN(S(=O)(=O)CCNC(=O)C(c3ccccc3)c3ccccc3)CC2)cc1,0.85,–
COC(=O)c1ccc(OC(=O)c2cnccn2)cc1,–,56.2 µM (active)
CCc1nc(-c2cc(S(=O)(=O)N3CCN(c4ccc(OC)cc4)CC3)ccc2OC)no1,3.63,–
COc1cc(C(=O)Nc2ccc(-n3c(C)nc4ccccc4c3=O)cc2)cc(OC)c1OC,-1.35,–
Cc1ccc(C(=O)N/C(=C/C=C/c2ccccc2)C(=O)NCc2ccco2)cc1,0.675,–
Cc1noc(/C=C/N(C)C)c1S(=O)(=O)N1CCCC(C(=O)Nc2cccc(F)c2)C1 (centres undefined),1.27,–
CCn1c2ccccc2c2cc(CN3CCN(Cc4cccc(Cl)c4)CC3)ccc21,-1.51,–
CCc1cccc(C)c1NS(=O)(=O)c1ccc(-c2cc(C)no2)s1,-0.715,–
Cc1nc2nc(SCC(=O)NCc3ccco3)nn2c(C)c1Cc1ccccc1,–,20 µM (active)
COc1ccc(-c2onc(C)c2C)cc1S(=O)(=O)NCc1cccs1,10.8,–
Cc1ccc(NC(=O)Cn2c(=O)n(-c3ccccc3)c(=O)c3c4c(sc32)CCCC4)cc1,5.28,–
CC(=O)c1ccc(NC(=O)N[C@@H](Cc2ccccc2)C(=O)O)cc1,2.42,–
COc1ccc(NC(=O)/C(Cl)=C(/Cl)S(=O)Cc2ccc(C)cc2)cn1 (centres undefined),0,–
CC(=O)c1ccc(NS(=O)(=O)c2ccc(-c3cc(C)no3)s2)cc1,-8.37,–
COc1ccccc1CNC(=O)c1ccc(-n2c(C)cc3c2CCCC3)cc1,-25.8,–
CCOC(=O)c1c(SCC(=O)Nc2cccc(C)c2C)nc(=O)[nH]c1C,18.3,–
COc1ccc(/C=C/C(=O)NC(=S)N2CCCC(C(N)=O)C2)cc1 (centres undefined),3.32,–
Cn1c(NN)nc2sc3c(c2c1=O)CCC3,0.729,–
CCO[C@@H]1OC(C(N)=O)=C[C@H](c2ccc(Br)cc2)[C@H]1CCCO,2.27,–
COc1cccc2c1cc1c(=O)n(CC(=O)N3CCN(c4cccc(Cl)c4)CC3)nc(C)n12,-1.68,–
Cc1ccc(S(=O)(=O)NCCC(=O)Nc2ccc(C)c(Cl)c2)cc1C,4.29,–
COc1ccc(C(=O)NCCNc2ccc([N+](=O)[O-])cn2)cc1,-19.1,–
CC(C)CNC(=S)NC(=O)c1ccc(Cl)cc1,–,50.1 µM (active)
